In the library only some 8.9% were active in any assay of this set; here they are far more common.
ALOX12 inhib – qHTS Assay for Inhibitors of 12-hLO (12-human lipoxygenase). purified 12-hLO, xylenol orange hydroperoxide absorbance. Potency, µM (doses to about 57.1 µM), actives largely listed as inhibitors. actives 0.12% (n = 150,000); further: nearly all actives have a fitted effect of over 55% in size
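Hydroperoxide formation by human 12-lipoxygenase from 40 uM arachidonic acid was followed colorimetrically via ferric-xylenol orange complex, using the 573/405 nm absorbance ratio. Enzyme concentration was 150 nM, with 30 min reaction at room temperature.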
IMPase Li inh – qHTS Assay for Identifying the Cell-Membrane Permeable IMPase Inhibitors: Potentiation with Lithium; CHO-M1 cells, IP1 TR-FRET (IP-One), carbachol + lithium; actives 0.35% (n = 210,000); Potency, µM (highest dose often 59.4 µM), usual class: inhibitors;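 further: IP1 builds up when IMPase is blocked and the TR-FRET signal falls; nearly all actives have a fitted effect of over 50% in size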
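Steps: plate 2000 CHO-M1 cells per well and culture 16–30 h; add compound and lithium; incubate 30 min, 37C; add d2-IP1 tracer and Eu cryptate anti-IP1 antibody in lysis buffer; read after 10 min at room temperature.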
NPSR antag – qHTS Assay for Antagonists of the Neuropeptide S Receptor: cAMP Signal Transduction | CHO-NPSR cells, cAMP TR-FRET, antagonist mode | Potency, µM (series often up to 38.3 µM), actives largely listed as inhibitors | actives 1% (n = 220,000); further: nearly all actives have a fitted effect of over 50% in size
Target sequence (Q6W5P4 whole entry, looked up): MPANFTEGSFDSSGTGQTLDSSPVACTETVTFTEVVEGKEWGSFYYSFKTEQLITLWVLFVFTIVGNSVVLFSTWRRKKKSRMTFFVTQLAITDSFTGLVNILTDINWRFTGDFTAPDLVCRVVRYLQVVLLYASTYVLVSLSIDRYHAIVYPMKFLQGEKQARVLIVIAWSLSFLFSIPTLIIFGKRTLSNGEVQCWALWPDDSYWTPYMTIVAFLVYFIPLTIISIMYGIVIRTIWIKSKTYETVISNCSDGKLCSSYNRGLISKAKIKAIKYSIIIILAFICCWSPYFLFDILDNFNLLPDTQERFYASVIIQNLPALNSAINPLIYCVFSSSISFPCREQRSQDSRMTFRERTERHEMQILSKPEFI
HPGD block – qHTS Assay for Inhibitors of HPGD (15-Hydroxyprostaglandin Dehydrogenase); 15-hydroxyprostaglandin dehydrogenase [NAD(+)] (Homo sapiens), P15428; Potency, µM, usual class: inhibitors; actives 4.3% (n = 150,000); AID 894, 2007; purified HPGD, NADH fluorescence kinetic, PGE2 substrate; active means well fitted inhibition curve with a large enough effect, not every such curve was filed as active; inconclusive means small, poorly fitted or top-dose-only effect, or another doubt; inactive means no such curve, though single readings can be large or run the other way
Target sequence (P15428 whole entry, looked up): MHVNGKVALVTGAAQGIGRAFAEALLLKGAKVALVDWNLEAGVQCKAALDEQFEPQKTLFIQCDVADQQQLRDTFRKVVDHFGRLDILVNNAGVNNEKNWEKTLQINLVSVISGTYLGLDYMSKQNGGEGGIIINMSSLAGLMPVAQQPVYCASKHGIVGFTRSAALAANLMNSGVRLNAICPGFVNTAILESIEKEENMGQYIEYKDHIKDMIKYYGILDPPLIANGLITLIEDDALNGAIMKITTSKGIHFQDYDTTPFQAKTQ
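NADH formation kinetics: reaction with 30 uM PGE2 and 1 mM NAD+ (final), 20 nM enzyme, Tris-HCl pH 8 with Tween 20, after 15 min compound preincubation at room temperature. Fluorescence change, last versus first of five reads.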
IMPase cell inh – qHTS Assay for Identifying the Cell-Membrane Permeable IMPase Inhibitors; Inositol monophosphatase 1 (Rattus norvegicus), P97697; CHO-M1 cells, IP1 accumulation, HTRF TR-FRET ratio; inhibition (IP1 accumulation), % at 46.1 µM; 120,000 tested, under 10 active; AID 901, 2007; active means well fitted curve in the direction sought with a large enough effect in the signal ratio, not every such curve was filed as active; inconclusive means small, poorly fitted or top-dose-only effect, or a change in a side signal; inactive means no such curve, though single readings can be large or run the other way; the % refers to the signal ratio;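 further: cells stimulated with carbachol in lithium chloride buffer; higher means more IMPase inhibition seen as more IP1 and lower FRET ratio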
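The IP-One HTRF competitive assay in carbachol-stimulated CHO-M1 cells quantifies cellular IP1. Compounds spanned up to 46 uM final, and activity is expressed as AC50 from concentration-response fits of the ratio and donor data.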
ALDH1A1 inh – qHTS Assay for Inhibitors of Aldehyde Dehydrogenase 1 (ALDH1A1) | Purified ALDH1A1, NADH fluorescence, propionaldehyde substrate | Potency, µM (series often up to 75.3 µM), actives largely listed as inhibitors | actives 7.3% (n = 220,000); active means well fitted inhibition curve with a large enough effect, not every such curve was filed as active; inconclusive means small, poorly fitted or top-dose-only effect, or another doubt; inactive means no such curve, though single readings can be large or run the other way
Numbers stand for hits; 0 = inactive; ? = inconclusive; - = not tested or not shown; ! = a repeat was not active; [ ] = remark or other dose. Unless noted, the call rests on the fitted dose curve; in most records, active means well fitted curve in the direction sought with a large enough effect; inconclusive means small, poorly fitted or top-dose-only effect, or another doubt; inactive means no such curve, though single readings can be large; an effect the other way counts as inactive or inconclusive.

SMILES | ALOX12 inhib | IMPase Li inh | NPSR antag | HPGD block | IMPase cell inh | ALDH1A1 inh
COCc1c(C(=O)NC2CCCCCC2)oc2ccccc12 | - | 0 | 0 | - | - | 11µM
O=C(Nc1nnc(Cc2ccccc2)s1)c1ccco1 | 0 | 0 | 0 | 0 | 0 | 0
CC(C)NC(=O)CCCOc1ccc(Cl)cc1Cl | 0 | 0 | 0 | 14.1µM | 0 | 0
COc1ccc(-c2cc(=O)oc3cc(OC(=O)C4CCCCC4)ccc23)cc1 | 0 | 0 | 0 | ? | - | 0
Cc1onc(-c2ccccc2)c1C(=O)Nc1cccnc1 | 0 | 0 | 0[7.67 µM] | 0 | 0 | ?
COc1cc(/C=C/C(=O)c2cccs2)cc(OC)c1OC | 0 | 0 | - | 28µM | 0 | 10µM
COCCN1C(=O)/C(=C/c2ccc(OCc3ccc(C(=O)O)cc3)c(OC)c2)SC1=Nc1ccccc1 | 0 | 0 | 13µM | 0 | - | 1.1µM
N#C/C(=C/Nc1ccccc1)c1ccsc1 | ? | 0 | 0 | 0 | 0 | ?
COc1ccc(NS(=O)(=O)c2ccc(O)c(C(=O)OCC(=O)N3CC(C)OC(C)C3)c2)cc1 (stereo unspecified) | 0 | 0 | 0 | 0 | 0 | ?
COC(=O)[C@@]1(Cc2ccc(OC)cc2)[C@H]2c3cc(C(=O)N(C)C)n(Cc4ccc(OC(F)(F)F)cc4)c3C[C@H]2CN1C(=O)c1ccccc1 | 0 | 0 | 0 | 0 | - | 0
CN(C)c1cc[n+](CC(=O)Nc2c(Cl)cc(Cl)cc2Cl)cc1 | - | 0 | 0 | - | - | 0
O=C(Nc1cccc(Cl)c1)c1ccc2c(=O)n3c(nc2c1)CCCCC3 | 0 | 0 | ? | 0 | 0 | ?
O=C(O)CSc1nc2ccccc2c(=O)[nH]1 | 0 | 0 | 0 | 0 | 0 | 0
CC(C)c1ccc(CN(C(=O)/C=C/c2ccco2)C2CCS(=O)(=O)C2)cc1 (stereo unspecified) | - | - | 0 | - | - | 17.8µM
CC(C)NC(=O)CN1C(=O)C(=O)c2ccccc21 | 0 | 0 | 0 | 0 | 0 | 0
Cc1ccc2cccc(NC(=S)NC(=O)c3ccccc3)c2n1 | ? | 0 | 0 | 0 | 0 | ?
Cc1cccc(C(CC(=O)N2CCCC2)c2ccccc2)c1O (stereo unspecified) | 0 | 0 | 0 | 11µM | 0 | 0
CCCCCn1c(SCC#N)nc2cc(C(=O)NCC3CCCO3)ccc2c1=O (stereo unspecified) | 0 | 0 | 0 | 2.5µM | 0 | 0
O=c1c(-c2ccc(F)cc2)nc2cnc(Oc3ccccc3)nc2n1C[C@H]1CCCO1 | 0 | 0 | - | ? | - | ?
Cn1c(SCC(=O)N/N=C/c2ccncc2)nc2ccccc21 | - | - | 0 | - | - | -
Cc1ccc(-c2nsc(SCC(=O)NCc3ccc4c(c3)OCO4)n2)cc1 | 0 | 0 | 0 | 0 | 0 | 0
COc1ccc(S(=O)(=O)Nc2ccccc2SC)cc1C | 0 | 11.2µM | 0 | 0 | 0 | ?
Cc1ccc(C)c(Sc2ccc(NC(=O)CCl)cc2)c1 | 0 | 0 | 0 | 0 | - | 0.89µM
Cc1ccc(-c2nc(N)sc2-c2ccc(C)cc2)cc1 | - | 0 | ? | - | - | 0
Cc1noc(NS(=O)(=O)c2ccc(NC(=O)CSc3nc4c(cc3C#N)CCCC4)cc2)c1C | 0 | 0 | 0 | 28µM | 0 | 28µM
SMILES | ALOX12 inhib | IMPase Li inh | NPSR antag | HPGD block | IMPase cell inh | ALDH1A1 inh
CC(C)N(Cc1nnc(-c2ccccc2Cl)o1)C(=O)c1cccc(C#N)c1 | 0 | 0 | 0 | 0 | 0 | 6.3µM
O=C(CSc1nnc(-c2cnccn2)n1Cc1ccco1)c1ccccc1 | 0 | 0 | 0 | 16µM | 0 | 0
COc1ccc(N=Cc2ccc(-c3ccccc3)o2)cc1 | - | 0 | 0 | - | - | 3.2µM
O=C(O)c1ccccc1NC(=O)N1CCOCC1 | - | 0 | 0 | - | - | ?
Cc1cccc(N(C2C=CS(=O)(=O)C2)S(=O)(=O)c2ccccc2)c1 (stereo unspecified) | 0 | 0 | 0 | 0 | 0 | 0
Cn1cnnc1SCC(=O)Nc1sc2c(c1C#N)CCCCC2 | 0 | 0 | 0 | 0 | - | 7.1µM
O=C(NCc1ccc2c(c1)OCO2)c1cccc(Cl)c1 | 0 | 0 | 0 | 3.5µM | 0 | 0
Cc1ccc(-c2nc(CSCC(=O)N3CCOCC3)c(C)o2)cc1 | 0 | 0 | 0 | 0 | 0 | ?
CCCc1cc2c(n1Cc1cc(F)cc(F)c1)C(C)C1CN(C(=O)c3ccccc3)C(C)(C(=O)OC)C21 (stereo unspecified) | 0 | 0 | - | 0 | - | 0
Cc1oc2c(c1C(=O)c1ccccc1)C(=O)C(=O)c1ccccc1-2 | 0 | 0 | ? | ? | 0 | 0
COc1ccc(CCN2CCCn3c2nc2c3c(=O)n(Cc3ccccc3F)c(=O)n2C)cc1OC | 0 | 0 | 0 | ? | 0 | 3.5µM
CCn1c(CNc2ccc(F)cc2)nnc1SCC(=O)N1CCCc2ccccc21 | 0 | 0 | 0 | 0 | 0 | ?
COC(=O)c1ccc(-c2ccc(C(c3c(C)[nH][nH]c3=O)c3c(C)[nH][nH]c3=O)o2)cc1 | - | 0 | 0 | - | - | 3.5µM
N#CCCn1c(=O)c(-c2ccc(F)cc2)nc2cnc(OCc3ccccc3)nc21 | - | 0 | - | - | - | ?
Cn1c(=O)c2c(nc(SCCCC#N)n2Cc2ccccc2F)n(C)c1=O | 0 | 0 | 0 | 0 | 0 | 2.82µM
CCc1cc(=O)oc2cc(C)cc(O)c12 | 0 | 3.2µM | 0 | 28µM | ? | 4.5µM
O=C1CN(C(=O)c2ccc(Br)o2)C(c2ccccc2)c2cc(Br)ccc2N1 (stereo unspecified) | 0 | 0 | ? | 0 | 0 | 22.4µM
Cc1ccc(S(=O)(=O)N(C(=O)c2ccncc2)c2ccc(OC(=O)c3ccncc3)c3ccccc23)c(C)c1 | 0 | 0 | 0 | 28.2µM | 0 | 7.94µM
CCOC(=O)c1cn(-c2ccc([N+](=O)[O-])cc2)c2cc(Cl)c([N+](=O)[O-])cc2c1=O | 0 | 0 | 0 | 0 | - | 0
Cc1ccccc1NC(=O)c1ccc(S(=O)(=O)C(F)F)cc1 | 0 | 0 | 0 | 0 | 0 | 0
O=C(N/N=C/c1c(Cl)cccc1Cl)c1n[nH]c2c1CCCC2 | 0 | 0 | 0 | 3.98µM | - | 0
O=C(c1ccccc1)c1coc2ccc(O)c(CN3CCOCC3)c12 | 0 | 0 | 0 | 0 | 0 | ?
O=C(c1ccccc1)C1CN(Cc2ccccc2)CCC1(O)c1ccccc1 (stereo unspecified) | - | 0 | 0 | - | - | 0.22µM
O=C(c1ccco1)N1CCC2(CCCN(c3cccc(-c4ccccc4)c3)C2)CC1 | 0 | 0 | - | 0 | - | 25µM
COc1ccc(NC(=S)N2CCN(c3ccc([N+](=O)[O-])cc3)CC2)cc1OC | - | 0 | 0 | - | - | 0
CCCCCCNC(=O)N[C@H](C(=O)NCCC[C@H]1CN2C(=NC[C@H]2C)N1CCC(c1ccccc1)c1ccccc1)C(C)O (stereo partly specified) | - | - | 10µM | - | - | -
CCOc1cc(-c2nc(-c3ccccc3)c(-c3cc([N+](=O)[O-])ccc3C)[nH]2)ccc1O | 0 | 0 | ? | 0 | 0 | 6.3µM
CC(C)CCN(CCC(C)C)C(CO)(CO)CO | - | 0 | 0 | - | - | 28.2µM
